From PubChem BioAssay come the findings set out here.

The inhibition is the change of the read-out against control, counted positive when it falls.

Test [1] has as its target Inward rectifier potassium channel 2 (Mus musculus) (UniProt P35561). Nature of the test: mouse Kir2.1 channel blockers, retest, confirmation, cell-based, FluxOR thallium flux, duplicate (AID 2032;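 active = Primary-screen hit whose thallium flux fell at least 3 control SD below untreated wells in both duplicates, with normal baseline fluorescence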). Particulars: Kir2.1-expressing cells, FluxOR thallium flux fluorescence, at 10 µM; active compounds read low.
Test [2] in a line: nonspecific thallium flux effects in parental HEK293 cells, confirmation, counter-screen for Kir2.1 inhibitor project, cell-based, FluxOR thallium flux, duplicate, single concentration (AID 2105;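 active = dye signal at least 3 control SD above or below untreated wells in both duplicates, raw fluorescence within 3, either direction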;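 for FluxOR signal as % of negative control (100 = no effect): percent is based on the flux ratio of peak minus minimum fluorescence over baseline F0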). The following applies: FluxOR thallium flux fluorescence, at 10 µM; 0% = unstimulated blank wells. On the technique in general: The purpose of a counterscreen is to sort out artefacts and off-target activity.

Test [3] is described as follows: nonspecific thallium flux increase in parental CHO-K1, confirmation, counter-screen for KCNQ2 potentiator project, cell-based, FluxOR thallium flux, duplicate (AID 2282;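 active = signal rise of at least 3 SD above the untreated control mean, in both duplicate wells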;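 note: counter screen of KCNQ2 potentiator hits so any rise reflects channel-independent effects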). The following applies: parental CHO-K1 cells, FluxOR thallium flux fluorescence; at 10 µM; active compounds read high; zero = vehicle mean+3SD, 100% = vehicle-minus-blank window.
In test [4] the target is Potassium voltage-gated channel subfamily KQT member 1 (Homo sapiens) (UniProt P51787). In words: human KCNQ1 channel potentiation off-target, confirmation, selectivity assay for KCNQ2 potentiator project, cell-based, CHO, FluxOR thallium flux (AID 2283;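 active = fluorescence ratio rise of at least 3 SD of vehicle wells above their mean, in both replicate wells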;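 note: 0% = vehicle mean plus 3 SD and 100% = vehicle minus unstimulated blank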). The following applies: CHO KCNQ1 stable, FluxOR thallium flux fluorescence; at 10 µM; active compounds read high; beyond 3SD, as % of vehicle-control signal.
Potassium voltage-gated channel subfamily KQT member 1 (Homo sapiens), sequence (P51787 whole entry, looked up): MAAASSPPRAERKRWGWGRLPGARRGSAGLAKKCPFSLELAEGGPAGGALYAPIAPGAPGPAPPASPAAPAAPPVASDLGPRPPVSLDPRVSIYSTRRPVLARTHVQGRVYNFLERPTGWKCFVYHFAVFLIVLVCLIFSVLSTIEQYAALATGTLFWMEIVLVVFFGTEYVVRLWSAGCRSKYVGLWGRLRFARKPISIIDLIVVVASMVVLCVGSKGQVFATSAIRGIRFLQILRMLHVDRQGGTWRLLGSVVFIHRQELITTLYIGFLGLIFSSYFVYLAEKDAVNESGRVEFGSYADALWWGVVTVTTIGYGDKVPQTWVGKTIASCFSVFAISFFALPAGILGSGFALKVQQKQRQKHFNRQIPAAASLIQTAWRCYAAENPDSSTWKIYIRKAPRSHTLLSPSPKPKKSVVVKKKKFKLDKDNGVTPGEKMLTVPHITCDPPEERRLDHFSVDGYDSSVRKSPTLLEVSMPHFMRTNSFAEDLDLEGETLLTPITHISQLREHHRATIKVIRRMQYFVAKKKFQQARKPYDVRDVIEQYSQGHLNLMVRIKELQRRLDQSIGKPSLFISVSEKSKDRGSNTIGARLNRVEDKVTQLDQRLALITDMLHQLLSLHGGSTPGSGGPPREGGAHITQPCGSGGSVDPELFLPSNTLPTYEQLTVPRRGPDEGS

Test [5] deals with Potassium voltage-gated channel subfamily KQT member 2 (Rattus norvegicus) (UniProt O88943). In words: rat KCNQ2 channel potentiators, confirmation, cell-based, CHO, FluxOR thallium flux, duplicate (AID 2287;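 active = fluorescence ratio rising 3 SD or more over the vehicle control mean in both replicates, plus primary screen hit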;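 note: peak minus minimum thallium fluorescence divided by baseline after K/Tl stimulus; 0% = vehicle mean plus 3 SD and 100% = vehicle minus unstimulated blank difference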). The following applies: CHO-KCNQ2 cells, FluxOR thallium flux fluorescence; at 10 µM; active compounds read high.
Test [6] has as its target Inward rectifier potassium channel 2 (Mus musculus) (UniProt P35561). Nature of the test: PubChem AID 2345.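 Note: 0% = vehicle mean plus 3 SD and 100% = vehicle minus no-stimulus blank window.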 The following applies: HEK293 Kir2.1, FluxOR thallium flux fluorescence; at 10 µM; active compounds read high.
The target in test [7] is Voltage-gated inwardly rectifying potassium channel KCNH2 (Homo sapiens) (UniProt Q12809). In words: hERG channel inhibition, counter-screen for Kir2.1 inhibitor project, cell-based, thallium flux (AID 2236).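 Note: host cells are CHO cells stably expressing hERG.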 The following applies: hERG-expressing cells, at 10 µM; active compounds read high. (In general: hERG is a cardiac potassium channel; its block is linked to QT prolongation.)
Voltage-gated inwardly rectifying potassium channel KCNH2 (Homo sapiens), sequence (Q12809 whole entry, looked up): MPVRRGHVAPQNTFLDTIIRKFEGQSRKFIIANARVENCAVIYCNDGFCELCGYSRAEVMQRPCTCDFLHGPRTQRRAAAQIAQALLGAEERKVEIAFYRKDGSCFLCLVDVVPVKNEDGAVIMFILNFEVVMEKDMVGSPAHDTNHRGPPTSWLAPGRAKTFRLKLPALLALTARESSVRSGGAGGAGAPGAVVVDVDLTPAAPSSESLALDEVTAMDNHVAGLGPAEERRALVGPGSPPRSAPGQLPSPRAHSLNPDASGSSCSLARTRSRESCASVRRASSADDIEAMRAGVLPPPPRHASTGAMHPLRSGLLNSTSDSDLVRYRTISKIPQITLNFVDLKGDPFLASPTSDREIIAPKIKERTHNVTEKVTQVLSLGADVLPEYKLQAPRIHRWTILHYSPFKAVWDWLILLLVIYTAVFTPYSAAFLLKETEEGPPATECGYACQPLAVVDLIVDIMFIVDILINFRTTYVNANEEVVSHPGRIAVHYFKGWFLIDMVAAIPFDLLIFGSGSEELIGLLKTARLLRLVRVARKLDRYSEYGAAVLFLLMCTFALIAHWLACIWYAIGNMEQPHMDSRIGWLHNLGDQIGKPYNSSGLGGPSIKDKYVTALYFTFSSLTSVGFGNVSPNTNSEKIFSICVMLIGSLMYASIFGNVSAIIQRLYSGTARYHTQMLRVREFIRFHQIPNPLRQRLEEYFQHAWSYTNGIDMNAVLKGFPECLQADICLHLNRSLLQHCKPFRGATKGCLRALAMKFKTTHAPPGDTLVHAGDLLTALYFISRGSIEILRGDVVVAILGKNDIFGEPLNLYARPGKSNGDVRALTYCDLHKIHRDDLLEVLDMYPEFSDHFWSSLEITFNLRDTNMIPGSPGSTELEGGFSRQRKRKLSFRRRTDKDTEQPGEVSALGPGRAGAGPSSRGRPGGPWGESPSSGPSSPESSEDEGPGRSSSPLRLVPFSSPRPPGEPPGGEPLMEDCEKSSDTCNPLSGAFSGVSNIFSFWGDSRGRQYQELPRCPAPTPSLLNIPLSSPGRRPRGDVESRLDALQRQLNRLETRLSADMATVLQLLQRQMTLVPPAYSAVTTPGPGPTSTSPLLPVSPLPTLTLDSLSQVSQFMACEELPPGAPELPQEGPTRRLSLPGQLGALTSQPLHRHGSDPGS

For test [8], the target named is Potassium channel subfamily K member 9 (Homo sapiens) (UniProt Q9NPC2). Nature of the test: KCNK9 channel inhibition, selectivity assay for Kir2.1 inhibitor project, cell-based (AID 2329). Particulars: KCNK9-expressing cells, ion flux inhibition, at 10 µM; active compounds read high.
Test [9] deals with Inward rectifier potassium channel 2 (Mus musculus) (UniProt P35561). In words: mouse Kir2.1 channel blockers, Kir2.1 inhibitor project, cell-based, secondary, automated electrophysiology (AID 463252). The following applies: Kir2.1 cells, automated patch-clamp current inhibition, at 25 µM; active compounds read high. (In general: Patch clamp records ionic current or voltage across a cell membrane.)
Inward rectifier potassium channel 2 (Mus musculus), sequence (P35561 whole entry, looked up): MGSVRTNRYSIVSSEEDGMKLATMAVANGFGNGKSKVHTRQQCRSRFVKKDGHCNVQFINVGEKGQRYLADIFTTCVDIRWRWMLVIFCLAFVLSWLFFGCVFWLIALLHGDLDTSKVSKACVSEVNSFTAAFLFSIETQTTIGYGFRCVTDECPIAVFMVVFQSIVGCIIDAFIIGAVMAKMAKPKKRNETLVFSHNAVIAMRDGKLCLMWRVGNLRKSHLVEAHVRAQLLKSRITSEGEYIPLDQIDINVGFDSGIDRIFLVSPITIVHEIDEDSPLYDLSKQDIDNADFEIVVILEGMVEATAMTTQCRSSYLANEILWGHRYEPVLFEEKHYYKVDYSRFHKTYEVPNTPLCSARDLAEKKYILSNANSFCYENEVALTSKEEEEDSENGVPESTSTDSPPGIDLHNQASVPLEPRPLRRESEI

In test [10] the target is Potassium voltage-gated channel subfamily KQT member 2 (Rattus norvegicus) (UniProt O88943). In words: potentiators of retigabine-insensitive KCNQ2 W236L, mechanism study for KCNQ2 potentiator project, cell-based, rat KCNQ2 W236L, CHO, automated patch clamp (AID 2558;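 active = current increase at least 3 SD of the untreated controls above them in both duplicate recordings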). The following applies: at 25 µM; outcome: automated patch clamp current.

The list shows a part of the results. A number with no mark means an inactive call. Activity calls are given as the source filed them.

Take `CN(c1ccccc1)S(=O)(=O)c1ccc(Cl)c(C(=O)OCC(=O)NCc2ccco2)c1`: the compound was called inactive in [1] and in test [2]. In addition, the activity increase over 3SD of controls in test [3] is -5.5%. For the same compound, the activation over 3SD threshold in [4] is -28.3%. Further, in test [5], the potentiation, less the hit threshold was -1.3%. The activity over 3SD threshold in test [6] was -38.2%.
For the compound `CC(C)Cc1nnc(NC(=O)CCc2ccccc2)s1`, the compound was classed as inactive in [1] and in test [2]. The activity increase over 3SD of controls in test [3] is 45% (active). In addition, the activation over 3SD threshold in test [4] was -19.5%. For the same compound, the potentiation, less the hit threshold in [5] is -14.9%. Also, the activity over 3SD threshold in test [6] was -23.2%.
On to `Cc1ccccc1C(=O)NCCN=C1NS(=O)(=O)c2ccccc21`, for which the compound was classed as inactive in [1], in test [2], in [7], in test [8] and in [9].
As for `Cc1cc(C)nc(SCc2nnc(SCC(=O)OC3CCCCC3)o2)n1`, the Tl flux remaining, % of negative control (active compounds read low) in test [1] is 28% (active). Besides, the outcome in test [2], in test [7] and in test [8] was inactive. Besides, in [9], the inhibition is 82.2% (active).
Turning to `COc1ccc(CCNCc2c(-c3ccccc3)n(C)c3ccccc23)cc1`, in test [1], the Tl flux remaining, % of negative control (active compounds read low) is 33.5% (active). Also, the FluxOR signal as % of negative control (100 = no effect) in test [2] was 72% (active).
In the case of `COCCNC(=O)COc1ccc(N(C)S(=O)(=O)c2ccc3ccccc3c2)cc1`, in test [1], the Tl flux remaining, % of negative control (active compounds read low) was 58% (active). Also, the result in test [2] was inactive.
For the compound `COc1ccc(C(O)(C2CCCCC2)C(CN2CCCC2)c2ccccc2)cc1` (stereo not drawn), the Tl flux remaining, % of negative control (active compounds read low) in test [1] was 49% (active). Further, the outcome in [2], in test [7], in test [8] and in test [9] was inactive.
Turning to `C/C(=N\NC(=O)c1ccoc1C)c1ccccc1O`, the compound was called inactive in test [1], in test [2] and in test [10]. For the same compound, in [3], the activity increase over 3SD of controls was 53.8% (active). Besides, in [4], the activation over 3SD threshold is -7.3%. Moreover, the potentiation, less the hit threshold in test [5] was 52.9% (active). Besides, the activity over 3SD threshold in test [6] was -16.7%.
